# PubChem BioAssay AID1362 (SRMLSC, 2008)
# Among all 190,000 compounds or so, about 4,000 (2.1%) were called active. No stated cut-off is given here; in the data, active means inhibition above about 58%; inactive means the rest, inconclusive results apart; tested in S. cerevisiae. The entries come from a sample that favours actives as a whole.
# Test: growth inhibition of WT strain, primary screen, mitochondrial fusion inhibitor project, WT and mutant strains, chemical genetic (AID 1362)
# Details: mitochondrial fusion phenotypic screen, at 10 µM
# [1] = WT strain, growth inhibition, stronger effect = higher value
SMILES,inhibition [1],inhibition (mutant strain inhibition)
COc1ccc(/C=C/C(=O)OCC(=O)Nc2cccc(Oc3ccccc3)c2)c(OC)c1,7.56% (inactive),8.13%
CCCCCCCCc1c(O)nc(-n2[nH]c(C)c(CCO)c2=O)[nH]c1=O,-1.35% (inactive),-2.06%
Cc1ccc(NC(=S)N(CCCN2CCCC2)Cc2cccn2Cc2ccc(Cl)cc2)cc1,83.8% (active),31.5%
COCCn1c(CN(Cc2ccccc2)Cc2ccccc2)nc2c1c(=O)n(C)c(=O)n2C,13% (inactive),-1.28%
Cc1cc(C)nc(Nc2cc([N+](=O)[O-])ccc2C)n1,-4.85% (inactive),9.39%
O=C(c1ccccc1)c1ccc(OCC(O)CN2CCCC2)cc1 (stereo not given),-8.18% (inactive),5.68%
CC(=O)Nc1ccccc1OC(C)C(=O)N1CCC(C)CC1 (stereo not given),-7.46% (inactive),7.56%
CN(C)c1ccc(/C=N/NC(=O)C(O)c2ccc(Br)cc2)cc1 (stereo not given),-4.38% (inactive),1.15%
CC(C)(C)Cc1nnc(NC(=O)c2cc(-c3ccccc3)nc3ccccc23)s1,34.7% (inactive),9.7%
O=C(c1ccccc1)c1ccc2nc(N3CCCCC3)c3nncn3c2c1,60.2% (active),50.8%
Cc1ccccc1NC(=O)CNc1ccccc1N1CCCCC1,67.2% (active),13.6%
CSc1cccc(NC(=S)N(C(C)C)C(C)c2ccccn2)c1 (stereo not given),31.2% (inactive),20.5%
CN(C)CCCN1C(=O)CSC1c1ccc([N+](=O)[O-])cc1 (stereo not given),-4.48% (inactive),1.39%
CN(c1ccccc1)S(=O)(=O)c1cc(C(=O)OCC(=O)N2CCN(C(=O)c3ccco3)CC2)ccc1Cl,-22.5% (inactive),9.01%
COc1ccc(Cn2c(=O)cc(C)[nH]c2=S)cc1,-15.8% (inactive),-20.1%
FC(F)(F)c1cc(-c2ccco2)nc(NCc2ccc(Cl)cc2)n1,76.9% (active),17.2%
CCN(CC)CCOC(=O)c1ccc(NC(=O)CNC(=O)c2ccccc2)cc1,19.4% (inactive),15.8%
CCOc1ccccc1NC(=O)Nc1cc(OC)ccc1OC,-4.32% (inactive),11.2%
COc1cccc(CC2(CO)CCCN(Cc3nc(-c4cccs4)oc3C)C2)c1 (stereo not given),19.9% (inactive),6.17%
COc1ccc(S(=O)(=O)N(C)CC(=O)N2CCCC2)cc1Cl,-0.67% (inactive),5.49%

SMILES,inhibition [1],inhibition (mutant strain inhibition)
N/C(=N\OC(=O)CCCC(=O)O)c1ncc(C(F)(F)F)cc1Cl,9.89% (inactive),9.98%
Cc1ccc(-c2csc(NNC(=O)c3ccccc3)n2)cc1,9.24% (inactive),14%
CC(=O)NC1C(Oc2ccc(C=O)cc2)OC(COC(C)=O)C(OC(C)=O)C1OC(C)=O (stereo not given),-6.93% (inactive),-11.4%
N#CCSc1nn(-c2ccc(F)cc2)c(=S)s1,4.11% (inactive),-30.5%
CCCCc1nc(NCc2ccccc2)c(C#N)c2c1CCCC2,-9.79% (inactive),2.15%
O=C(CC(O)(C(F)(F)F)C(F)(F)F)Nc1ccc(Cl)c(Cl)c1,84.6% (inactive),85.2%
CC1(C)C2CCC1(C)C(OC(=O)c1ccc(O)cc1)C2 (stereo not given),94.2% (active),81.9%
CCCCCCOC(=O)NCC(O)c1ccccc1 (stereo not given),-6.62% (inactive),-10.2%
COc1cccc(NC(=S)N(CCc2c(C)[nH]c3ccccc23)Cc2ccco2)c1,63.2% (active),-12.2%
O=C(NC1CC1)C1CCCN(C(=O)NC2CCCCC2)C1 (stereo not given),-6.93% (inactive),-6.42%
Cc1cc(C#N)c(SCC(N)=O)nc1-c1ccc(F)cc1,-8.84% (inactive),0.95%
COc1cccc(CNc2nc3nc4c(c(=O)n3[nH]2)CCC4)c1,-0.87% (inactive),-10.6%
O=C(O)CC/C(=N\NC(=O)c1ccc(F)cc1)c1ccc(Br)cc1,-0.54% (inactive),7.09%
O=C(NCc1ccccc1)C1CCCN(c2nc3ccsc3c(=O)s2)C1 (stereo not given),-14.1% (inactive),0.23%
OC(CN=c1sc2ccccc2n1CC(O)COc1ccccc1)COc1ccccc1 (stereo not given),74.3% (active),39.9%
COc1ccc(Cl)cc1NC(=O)C(C)N1CCc2ccccc21 (stereo not given),54% (inactive),18.4%
CC(=O)OC(COc1ccc(F)cc1)Cn1cnc2ccccc21 (stereo not given),-0.37% (inactive),4.78%
COc1ccc(Nc2cc(C)nc(-n3nc(C)cc3C)n2)cc1,76.8% (active),68.7%
CCOC(=O)c1ccccc1NS(=O)(=O)c1ccc(OC)cc1,38% (inactive),30.7%
CC[N+]1(CC)CC2=Cc3ccccc3CC2C1 (stereo not given),0.67% (inactive),-6.63%
